From PubChem BioAssay
Most compounds without a hit are left out; they make up all but 3.5% or so of the library.
mHTT-CaM PPI inh = mHTT-calmodulin interaction abrogation | P42858 | 190,000 tested, 3.6% active | inhibition, % at 15 µM | AlphaScreen His-mHTT/GST-CaM binding, luminescence;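 note: 0% = both proteins with DMSO and 100% = one protein alone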
Pf apPOL inh = Pf-apPOL DNA polymerase inhibition. Recombinant Pf-apPOL, molecular beacon fluorescence, 1.5 h. inhibition, % at 10 µM. 210,000 tested, 0.25% active. AID 1794808
* hit, by the source's call; i = inactive; x = not tested or not shown; ! = a repeat was not active. Cut-off read from the data, not from the text of the source: active = inhibition above about 50%; inactive = the rest.

SMILES	mHTT-CaM PPI inh	Pf apPOL inh
COc1cccc(C2C=C(c3cccc(Br)c3)Nc3nnnn32)c1 (configuration not stated)	-13	-6
COc1ccc(NC(=O)N2CCCC3(C2)Nc2ccccc2NC3=NC(C)(C)C)c(C)c1 (configuration not stated)	25	-7
COc1cc2c(cc1O)CC[C@@H]1[C@@H]2CC[C@]2(C)[C@@H](O)CC[C@@H]12	x	-3
CC(C)CC(=O)NCC#CCOc1ccc2c(c1)OCO2	4	-8
CN1CCN(C(=O)c2cc(-c3cccs3)n(CC(=O)NC3=NCCS3)n2)CC1	0	-1
O=S(=O)(Nc1ccc(F)c(F)c1)c1c[nH]c2ncccc12	-4	-5
CC(C)c1ccc(NC(=O)c2ccc(F)c(S(=O)(=O)NC3CCCC3)c2)cc1	2	-6
N#CCSc1nsc2sc(C#N)c(N)c12	-3	x
O=c1/c(=C/c2ccncc2)sc2n1CN(c1cccc([N+](=O)[O-])c1)CN=2	1	-8
COc1cc(C(=O)Nc2ccc(-c3nc4cc(Cl)ccc4o3)cc2)cc(OC)c1OC	-2	-2
O=C(N1CCC(n2nc(-c3ccsc3)ccc2=O)CC1)C1(c2ccccc2)CC1	-1	-2
O=C(Nc1cc(-c2ccco2)nn1CCO)c1cnccn1	92*	-1
CCN(CC)C(=NS(=O)(=O)c1ccc(C)cc1C)c1ccccc1	-1	-3
Cc1c(C(=O)NC2CCC(C)CC2)oc2c1-c1[nH]ncc1CC2 (configuration not stated)	7	-4
COc1ccccc1-c1cc(C(F)(F)F)nc(S(=O)(=O)CCCC(=O)ON=C(C)C)n1	4	-3
CC1Oc2ccccc2C=C1C=CC(=O)c1cccc(O)c1 (configuration not stated)	61*	-8
Cn1nc(C(=O)NCc2ccccc2)c2c1CCN(C(=O)c1ccc(C#N)cc1)C2	21	-2
O=C(CC(=O)Nc1ccccc1)Nc1ccccc1	-4	-2
O=C1OC(c2ccccc2[N+](=O)[O-])=N/C1=C/c1cccc(F)c1	6	2
O=C(CN1CCN(C(=O)c2cc(-c3ccco3)[nH]n2)CC1)c1ccco1	60*	73*
CCC1Oc2ccccc2C2CC(c3cccs3)=NN12 (configuration not stated)	75*	3
Cc1c(C(=O)Nc2c3c(nn2C(C)(C)C)CSC3)cccc1[N+](=O)[O-]	92*	3
Cc1ccc(S(=O)(=O)N=C2C=C(NS(=O)(=O)c3ccccc3)C(=O)c3ccccc32)cc1	66*	5
CCOc1ccc(N2COc3ccc(OC)cc3C2)cc1	51*	-5
Clc1ccc(CCNc2ncnc3c2nc2n3CCCC2)cc1	2	-2
SMILES	mHTT-CaM PPI inh	Pf apPOL inh
CCCc1nnsc1C(=O)Nc1nc2c(F)cc(F)cc2s1	-11	-7
Cc1ncc(CO)c2cc(-c3nnc(Nc4ccc(C(C)C)cc4)s3)c(=O)oc12	-1	-4
O=c1/c(=C/c2ccc(Br)c([N+](=O)[O-])c2)sc2nc3ccccc3n12	-6	2
N/C(=N\OC(=O)N1c2ccccc2Sc2ccccc21)c1cccnc1	i	-7
CC(C)n1c(=O)c(NCc2cc(F)cc(F)c2)nc2ccncc21	-8	-6
CN(C)C=Cc1ccnc(-c2cc(C=CN(C)C)ccn2)c1	x	66*
CC(C)N1C/C(=C\c2cccs2)C(=O)/C(=C/c2cccs2)C1	54*!	5
COc1cc(-c2nc(-c3ccccc3)c(-c3ccc(O)cc3)[nH]2)cc(OC)c1O	88*	-1
Cc1cc(C)cc(C(=O)N2CCCN(Cc3nc4ccccc4o3)CC2)c1	34	3
COc1ccc(NCc2ccc(C)s2)cc1OC	71*	6
Cc1ccc(CN2CCC(C(=O)N3CCN(c4ccccc4F)CC3)CC2)cc1	16	-4
Cc1cc(C(=O)N2CCC(COCc3ccccc3)CC2)no1	-14	-9
O=C(Nc1ccc(N2CCCC2)cc1)c1ccccc1F	88*	-5
Cc1ccc(Cl)cc1NC(=O)Cn1[nH]c2c(cnc3ccc(F)cc32)c1=O	21	-2
CSc1cccc(NC(=O)c2ccccc2)c1	-7	4
CC(C)C1C(=O)N(Cc2cn(CCC3OCCCO3)nn2)CCS(=O)(=O)N1Cc1ccc(-c2ccc(Cl)cc2)cc1 (configuration not stated)	44	-19
CCn1ccnc(NCC(C)C)c1=O	-4	-9
Cc1nc(N)sc1-c1csc(Nc2cccc(O)c2)n1	51*	1
CCc1cc(-c2[nH]ncc2-c2ccc(F)cc2)c(O)cc1OC	74*	9
O=C(c1cc(-c2ccncc2)nc2ccccc12)N1CCN(c2cccc(Cl)c2)CC1	91*	-6
COCCN1CCC(N2CCCN(C(=O)Nc3ccccc3Cl)CC2)C1=O (configuration not stated)	2	-4
COc1cc(C(=O)N2CCC(C(=O)Nc3cc(Cl)ccc3Cl)CC2)cc(OC)c1OC	0	0
COc1ccccc1CNc1ccc2cn[nH]c2c1	44	-1
O=C(CCN1C(=O)C2C3C=CC(C3)C2C1=O)Nc1ccnc2ccccc12 (configuration not stated)	-5	-5
FC(F)(F)c1cc(NN=C2CCSc3sccc32)cc(C(F)(F)F)c1	x	6
SMILES	mHTT-CaM PPI inh	Pf apPOL inh
O=C(c1ccccc1Cl)N(Cc1cc(-c2ccc(F)cc2)on1)C1CC1	33	-4
Brc1ccc(Nc2nc(NCc3ccco3)c3ccccc3n2)cc1	100*	1
CC(NC(=O)C1CCN(c2nc3cccnc3s2)CC1)c1ccccc1 (configuration not stated)	4	2
O=C(Cn1ccnc1)N1CCC(c2nc(-c3ccccc3)no2)C1 (configuration not stated)	0	-5
O=C(NC(Nc1cccc([N+](=O)[O-])c1)C(Cl)(Cl)Cl)c1cccc([N+](=O)[O-])c1 (configuration not stated)	54*	-2
O=[N+]([O-])c1cccc(C2Nc3c(cccc3[N+](=O)[O-])C3C=CCC32)c1 (configuration not stated)	72*	-6
Fc1ccc(C2Nc3cccc4cccc(c34)N2)cc1	52*	x
O=S(=O)(c1ccc(Cl)c(S(=O)(=O)N2CCOCC2)c1)N1CCOCC1	-2	3
O=C1[C@H](Cc2ccccc2)NC/C=C\C[C@H](c2ccc(Cl)cc2)N1Cc1ccccc1	82*	-1
CCn1ncc(S(=O)(=O)NCCCn2cc(Cl)cn2)c1C	-4	x
CCOc1cccc2cc(-c3csc(NC(=O)c4ccc([N+](=O)[O-])o4)n3)oc12	-6	-4
O=C1C(=O)N(CCc2ccccc2)c2ccc(Cl)cc21	34	-4
COc1cc(-c2n[nH]c(=S)n2-c2ccc3c(c2)OCO3)cc(OC)c1OC	1	x
